The sample as a whole holds a higher share of hits than the screen did.
D1 mod: allosterically modulates the human D1 dopamine receptor. P21728. HEK293 D1, CRE-luciferase, dopamine EC30 potentiation; actives deviate in either direction. B-score at 10 µM. 58,000 compounds, 5.9% hits;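 active = luminescence count or its row- and column-corrected plate score outside the 99.7% band of the plate's sample wells, on either side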
Target sequence (P21728 whole entry, looked up): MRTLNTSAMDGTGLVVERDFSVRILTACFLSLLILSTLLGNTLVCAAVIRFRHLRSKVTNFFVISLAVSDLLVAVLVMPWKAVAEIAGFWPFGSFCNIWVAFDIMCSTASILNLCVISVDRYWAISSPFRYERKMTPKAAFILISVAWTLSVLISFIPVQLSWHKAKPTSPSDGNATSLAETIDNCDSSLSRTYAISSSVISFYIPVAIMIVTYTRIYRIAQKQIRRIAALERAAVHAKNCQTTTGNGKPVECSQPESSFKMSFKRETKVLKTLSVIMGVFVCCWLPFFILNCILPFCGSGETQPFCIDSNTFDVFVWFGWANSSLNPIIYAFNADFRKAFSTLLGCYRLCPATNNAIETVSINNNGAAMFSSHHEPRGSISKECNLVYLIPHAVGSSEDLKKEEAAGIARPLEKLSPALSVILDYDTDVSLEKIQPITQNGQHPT
PKA inh: PKA (human) kinase inhibition | 65,000 compounds, 0.1% hits | AID 524 | PKA Kemptide phosphorylation, Kinase-Glo ATP luminescence | inhibition, % at 6 µM | P17612;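 active = inhibition above the screen-wide mean inhibition plus 3 SD, cut at about 21% in these data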
ROCK2 blocker: ROCK2 (human) kinase inhibition. purified ROCK2, Kinase-Glo ATP depletion luminescence. inhibition, % at 6 µM. 60,000 compounds, 0.35% hits;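 active = inhibition above the screen-wide mean inhibition plus 3 SD, cut at about 18% in these data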;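 note: plate controls were DMSO wells for no effect and Y-27632 control wells after no-enzyme background subtraction for full effect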
DAT uptake mod: human DAT dopamine uptake with cocaine, either direction; 110,000 compounds, 1.3% hits; LLC-PK1 hDAT cells, [14C]-dopamine uptake with cocaine IC80; actives deviate in either direction; Q01959; B-score at 10 µM; AID 449768;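 active = Z score or B-score, a plate-position-corrected score, falls beyond the plate's 99.7% confidence bounds, in either direction; inactive = both scores lie inside the 99.7% bounds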;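 note: scored against the spread of the other compound wells on the same plate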
D1 PAM confirm: confirmation of human D1 dopamine receptor allosteric modulators. shares compounds with D1 mod. HEK293 D1 CRE-luciferase, dopamine EC30 potentiation; active compounds read high. luminescence at 10 µM. 2,200 compounds, 88% hits;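 active = luminescence in either of two replicates above the same-plate mean plus 3 SD of the low-dose dopamine control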
D1 no dopamine: activates D1 CRE-luciferase signal without dopamine present; HEK293 D1 CRE-luciferase, luminescence, no dopamine; active compounds read high; shares compounds with D1 mod; AID 646; 1,900 compounds, 0.8% hits; luminescence at 10 µM; in the data active = luminescence above about 3900
Isoprot counter: counter-screen for D1 modulators: isoproterenol response in HEK293 cells | AID 647 | HEK293 D1 CRE-luciferase, isoproterenol EC30 counter-screen | shares compounds with D1 mod | 2,200 compounds, 63% hits | calls only at 10 µM;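 active = luminescence in either replicate above plate mean of wells with a partly effective reference agonist dose plus 3 SD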;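 note: isoproterenol raises cAMP through native beta-adrenoceptor Gs so signal bypasses D1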
* = called active by the depositor; i = inactive; / = no result given; + = active, no number.

SMILES	D1 mod	PKA inh	ROCK2 blocker	DAT uptake mod	D1 PAM confirm	D1 no dopamine	Isoprot counter
CC(C)(C)c1ccc(-c2noc(CCC(=O)NCC3CCCO3)n2)cc1 (stereo not given)	/	/	/	-0.45	/	/	/
CC(=O)Nc1cccc(Oc2cc(C#N)c(C#N)cc2N2CCCCCC2)c1	9.1*	-6	-2	0.035	11784*	/	+
O=C(Nc1ccccc1Oc1ccccc1)c1cnccn1	4.1*	0	0	-0.76	9216*	1488	i
Cc1ccc(-c2nnc(CSc3nc(C(C)C)nc4sc(C)c(C)c34)o2)cc1	/	/	/	0.43	/	/	/
Cc1onc(-c2ccccc2)c1C(=O)N1CCN(C)CC1	/	/	/	0.1	/	/	/
CCCn1c(SCc2ccc(Cl)cc2)nc2c1c(=O)[nH]c(=O)n2C	5.2*	9	6	0.049	11480*	/	+
Cc1c2c(n3c(nc4ccccc43)c1C#N)N(Cc1ccccn1)CC2	-0.15	9	6	/	/	/	/
c1ccc(-c2oc3ncnc(NCCCn4ccnc4)c3c2-c2ccccc2)cc1	3.8*	8	4	2.7*	9476*	1872	+
N#Cc1c(N)nc2c(c1-c1cccnc1)CCCCC2	2.1	2	5	1.1	/	/	/
COc1ccc(C(=O)NC(C)(C)C)cc1S(=O)(=O)N1CCCC1	/	/	/	0.31	/	/	/
COC(=O)c1oc2ccc(Br)cc2c1-n1cccc1	8.3*	1	-1	0.013	6260*	1564	+
Cc1ccc(C(=O)N2c3ccccc3N(Cc3ccccc3)C(=O)C2(C)C)cc1	/	/	/	0.35	/	/	/
O=C(c1cccc(Cl)c1)N1CCC(=O)N(C(CO)Cc2ccccc2)CC1 (stereo not given)	/	/	/	-0.05	/	/	/
CC(C)(O)c1ccccc1CC[C@@H](SCC1(CC(=O)O)CC1)c1cccc(/C=C/c2ccc3ccc(Cl)cc3n2)c1	/	/	/	2.5	/	/	/
CCC(C)Sc1nc2c([nH]c3ccccc32)c(=O)n1C (stereo not given)	5.5*	7	4	-0.53	14100*	1792	i
COc1nc(C)ccc1-c1noc(-c2ccncc2)n1	6.7*	7	3	-0.71	7856*	1580	i
COc1ccc(-c2c3c(=O)n(C)c(=O)n(C)c3cn2-c2ccccc2)cc1	6.5*	4	8	0.49	12728*	1536	i
Cc1cc2n(n1)C(c1sccc1C)Nc1ccccc1-2 (stereo not given)	8.4*	-3	-8	-0.13	9040*	/	+
Cc1ccc(SCc2nc(-c3ccccc3)no2)cc1	-0.027	-6	-4	-0.49	/	/	/
CCCCN(CC)Cc1ccc(CNC(=O)Nc2ccc(OC)cc2OC)o1	-0.28	5	0	-0.38	/	/	/
CC(C)C(=O)Nc1cccc(-c2nc3ccccc3o2)c1	-0.63	5	5	0.065	/	/	/
O=c1c2c(n3cnnc3n1-c1ccccc1)-c1ccccc1CC21CCCCC1	/	/	/	1.6	/	/	/
CN(C)CCCNC(CC(=O)Nc1ccc(Cl)cc1)C(=O)O (stereo not given)	/	4	5	/	/	/	/
Cc1cc(C)cc(NC(=O)C(=O)NCCc2c[nH]c3ccccc23)c1	/	/	/	-0.0091	/	/	/
COc1cccc(-c2nn(-c3ccccc3)cc2CO)c1	3.6*	1	2	-0.18	10836*	1844	+
SMILES	D1 mod	PKA inh	ROCK2 blocker	DAT uptake mod	D1 PAM confirm	D1 no dopamine	Isoprot counter
Cc1nc(CSc2nnc3scc(-c4ccc(Cl)cc4)n23)cs1	13*	-2	/	0.18	18280*	/	+
C=CCc1c(C)nc(SC)nc1Nc1ccc(C(=O)O)cc1	8.2*	9	5	0.055	11532*	/	i
COc1ccc(-c2ccncc2)cc1OC	/	/	/	-0.72	/	/	/
CC1CCc2c(sc3ncnc(N4CCOCC4)c23)C1 (stereo not given)	17*	/	/	0.43	13928*	1504	+
COc1ccc(CN(CCN(C)C)c2ccccn2)cc1	5.2*	2	4	0.011	3680	1484	i
CCCNC(=O)N1C2=NC(C(=O)OC)=C(C(=O)OC)[C@@H]3N(Cc4ccccc4)c4ccccc4[C@]23C[C@H]1CO	/	/	/	1.6	/	/	/
CCOC(=O)c1c(C)c(C(=O)NCc2ccc3c(c2)OCO3)c(C)n1C	4.3*	5	9	0.11	5908*	1544	i

Screening data (PubChem)
